Source: the supplement of paper PMC12494721
Counter-ions that a name gives are not always drawn.

What was measured:
Details in all cases: incubation time: 27 h, anaerobic, 37 °C;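 for the amine columns active = adjusted P below 0.05 in both replicates with a change the same way and a mean fold change under 0.8 or over 1.25; inactive = the rest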
[1] = tested on: Clostridium sporogenes DSM 1664; test: growth (OD595) fold change vs plate DMSO controls (fold change (ratio)); higher = more growth
In short: (§1)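 Anaerobic 27 h, 37 °C mGAM 96-well cultures were shaken, then read for absorbance at 595 nm. Values were blank-subtracted and corrected for compound background using 20 µM compound solutions in water. A calibration factor of 5 converted them to OD. Growth is the fold change versus the median of plate DMSO controls. Fold changes above 1.5 were set to NA, and values are the mean of 2 biological replicates.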

Escherichia coli IAI1 [2] = test: as above
In short: as §1

[3] = tested on: Klebsiella aerogenes DSM 30053; test: as above
In short: as §1

[4] = tested on: Ruminococcus gnavus DSM 108212; test: as above
In short: as §1

[5] = tested on: Klebsiella aerogenes DSM 30053; test: fold change of Histamine concentration vs plate DMSO controls (fold change (ratio)); higher = more amine produced, active = hit call of the paper (significant change in both replicates, either direction)
In short: (§2)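 Anaerobic mGAM cultures of four gut bacterial strains were grown at 37 °C for 27 h in 80 µL wells, starting at OD 0.1 before 1:1 dilution. Compounds were at 20 µM final (sweeteners 50 µM). Whole cultures were extracted with cold acetonitrile/methanol containing 0.1% formic acid and centrifuged. Amines were quantified by LC–triple-quadrupole MS (dynamic MRM) against external calibration curves and drift-corrected within batch. Each value is the fold change versus plate DMSO controls, averaged over 2 biological replicates.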

[6] = tested on: Clostridium sporogenes DSM 1664; test: fold change of Tryptamine concentration vs plate DMSO controls (fold change (ratio)); higher = more amine produced, active = hit call of the paper (significant change in both replicates, either direction)
In short: as §2

[7] = tested on: Ruminococcus gnavus DSM 108212; test: as above
In short: as §2

Escherichia coli IAI1 [8] = test: fold change of Putrescine concentration vs plate DMSO controls (fold change (ratio)); higher = more amine produced, active = hit call of the paper (significant change in both replicates, either direction)
In short: as §2

[9] = tested on: Klebsiella aerogenes DSM 30053; test: as above
In short: as §2

Escherichia coli IAI1 [10] = test: fold change of Cadaverine concentration vs plate DMSO controls (fold change (ratio)); higher = more amine produced, active = hit call of the paper (significant change in both replicates, either direction)
In short: as §2

[11] = tested on: Klebsiella aerogenes DSM 30053; test: as above
In short: as §2

[12] = tested on: Ruminococcus gnavus DSM 108212; test: fold change of 2-Phenylethylamine concentration vs plate DMSO controls (fold change (ratio)); higher = more amine produced, active = hit call of the paper (significant change in both replicates, either direction)
In short: as §2

SMILES | growth [1] | growth (Escherichia coli IAI1 [2]) | growth [3] | growth [4] | fold change of Histamine concentration [5] | fold change of Tryptamine concentration [6] | fold change of Tryptamine concentration [7] | fold change of Putrescine concentration (Escherichia coli IAI1 [8]) | fold change of Putrescine concentration [9] | fold change of Cadaverine concentration (Escherichia coli IAI1 [10]) | fold change of Cadaverine concentration [11] | fold change of 2-Phenylethylamine concentration [12]
CC(C)(C)CC(C)(C)c1ccc(O)c(Cc2ccc(Cl)cc2Cl)c1 [Clofoctol] (20 µM) | 0.000434 | 0.973 | 1.01 | 0.559 | 1.01 (inactive) | 0.0134 (active) | 0.143 (active) | 0.999 (inactive) | 1.01 (inactive) | 1.01 (inactive) | 1.01 (inactive) | 0.132 (active)
CC(C)(CO)[C@@H](O)C(=O)NCCC(=O)NCCSSCCNC(=O)CCNC(=O)[C@H](O)C(C)(C)CO [D-Pantethine] (20 µM) | 1.09 | 0.976 | 1.02 | 0.955 | 0.976 (inactive) | 1.03 (inactive) | 0.986 (inactive) | 1 (inactive) | 1.03 (inactive) | 1.03 (inactive) | 1 (inactive) | 1.02 (inactive)
N[C@@H](CSCCCO)C(=O)O [Fudosteine] (20 µM) | 0.96 | 1.05 | 1.01 | 1.14 | 0.977 (inactive) | 0.939 (inactive) | 1 (inactive) | 1.05 (inactive) | 1.02 (inactive) | 0.981 (inactive) | 1.01 (inactive) | 1.03 (inactive)
CC(C)(C)NC[C@H](O)c1ccc(O)c(CO)c1 [Levalbuterol hydrochloride] (20 µM) | 0.932 | 0.976 | 1.01 | 0.865 | 0.991 (inactive) | 0.99 (inactive) | 0.89 (inactive) | 1.24 (inactive) | 0.996 (inactive) | 0.974 (inactive) | 0.994 (inactive) | 0.861 (inactive)
Nc1ccc(C(=O)NCC(=O)O)cc1 [Aminohippuric acid] (20 µM) | 0.256 | 0.163 | 0 | 0.295 | 0.944 (inactive) | 0.982 (inactive) | 1.03 (inactive) | 1.04 (inactive) | 1.01 (inactive) | 0.988 (inactive) | 1.01 (inactive) | 1.03 (inactive)
CC(C(=O)O)c1cccc(C(=O)c2ccccc2)c1 (centres undefined) [Ketoprofen] (20 µM) | 0.99 | 1.04 | 0.993 | 0.957 | 1.03 (inactive) | 0.984 (inactive) | 1.06 (inactive) | 1.1 (inactive) | 1.01 (inactive) | 1.02 (inactive) | 0.995 (inactive) | 1.12 (inactive)
CC(C)NCC(O)c1ccc(O)c(O)c1 (single isomer, unassigned; (+)) [(+) Isoproterenol-(+)-bitartrate salt] (20 µM) | 1.02 | 1.06 | 0.995 | 1.06 | 1.03 (inactive) | 1.01 (inactive) | 0.989 (inactive) | 0.979 (inactive) | 0.997 (inactive) | 0.976 (inactive) | 0.974 (inactive) | 0.984 (inactive)
COc1ccc2c(c1)c(CC(=O)OC/C=C(\C)CC/C=C(\C)CCC=C(C)C)c(C)n2C(=O)c1ccc(Cl)cc1 [Indometacin farnesil] (20 µM) | 1.02 | 1.04 | 1.06 | 1.16 | 0.986 (inactive) | 0.94 (inactive) | 1.03 (inactive) | 1.03 (inactive) | 1.01 (inactive) | 1.04 (inactive) | 0.984 (inactive) | 1.06 (inactive)
CN1CCc2c(c3ccccc3n2Cc2ccccc2)C1 [Mebhydroline 1,5-naphtalenedisulfonate] (20 µM) | 0.931 | 0.967 | 1.04 | 0.742 | 1.01 (inactive) | 1.05 (inactive) | 0.911 (inactive) | 0.987 (inactive) | 0.991 (inactive) | 0.982 (inactive) | 1.01 (inactive) | 0.898 (inactive)
O=P(O)(O)C(O)(Cc1cccnc1)P(=O)(O)O [Risedronic acid monohydrate] (20 µM) | 1.08 | 1.12 | 1 | 0.913 | 1.05 (inactive) | 1.04 (inactive) | 1.04 (inactive) | 1.2 (inactive) | 1.02 (inactive) | 0.97 (inactive) | 1.01 (inactive) | 1.07 (inactive)
c1ccc(CC2=NCCN2)cc1 [Tolazoline hydrochloride] (20 µM) | 1.05 | 1 | 0.977 | 0.841 | 1.07 (inactive) | 0.962 (inactive) | 0.996 (inactive) | 0.996 (inactive) | 1.02 (inactive) | 1.06 (inactive) | 0.99 (inactive) | 1 (inactive)
CC[C@H](C)[C@H](N)C1=N[C@H](C(=O)N[C@@H](CC(C)C)C(=O)N[C@H](CCC(=O)O)C(=O)N[C@H](C(=O)N[C@H]2CCCCNC(=O)[C@H](CC(N)=O)NC(=O)[C@@H](CC(=O)O)NC(=O)[C@H](Cc3cnc[nH]3)NC(=O)[C@@H](Cc3ccccc3)NC(=O)[C@H]([C@@H](C)CC)NC(=O)[C@@H](CCCN)NC2=O)[C@@H](C)CC)CS1 [Bacitracin] (20 µM) | 1 | 1.05 | 1.02 | 0.0384 | 0.999 (inactive) | 1.02 (inactive) | 0.0521 (active) | 1.18 (inactive) | 1.01 (inactive) | 1.01 (inactive) | 1 (inactive) | 0.0535 (active)
